From PubChem BioAssay come the findings set out here.

The test system of assay [1] is PRMT1 (protein arginine N-methyltransferase 1). In words: small molecules binding arginine methyltransferase PRMT1 – biochemical, small-molecule microarray, 635 nm fluorescence, primary screen (AID 1088).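 Further: binding of Prmt1 protein to compounds spotted on small-molecule microarray slides.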 Conditions: higher = more signal.
The nature of assay [2]: growth effects on S. cerevisiae YJM789 – YJM789 clinical isolate, OD600, 24 h, basal, primary screen (AID 1089).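 Further: growth of clinical yeast isolate S. cerevisiae YJM 789 seeded 1000 cells per well; test concentration not given here.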 The conditions noted are these: higher = more signal, called active from +8 up or from −8 down.
Assay [3] is described as follows: S. pombe growth modifiers, basal conditions – strain 972, OD600, 24 h, no modulator, primary screen (AID 1090).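 Further: basal condition with compound alone and no growth modifier present; test concentration not given here.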 The conditions noted are these: S. pombe 972 growth, higher = more signal, called active from +8 up or from −8 down.
A short description of assay [4]: budding yeast growth modifiers under rapamycin – strain BY4716, OD600, 96 h, primary screen (AID 1091). Further: test concentration not given here. The conditions noted are these: S. cerevisiae BY4716 + rapamycin, higher = more signal, called active from +8 up or from −8 down.
Assay [5] addresses Torsin-1A-interacting protein 2 (Homo sapiens) (UniProt Q8NFQ8). In words: small molecules binding lysate-expressed LULL1 – cell lysate, human LULL1 lysate, 635/667 nm fluorescence, primary screen (AID 1092).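 Further: probe is lysate of COS7 cells overexpressing human LULL1; score merges per-feature 667 nm fluorescence with signal-to-noise.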 Conditions: small-molecule microarray, hLULL1 lysate binding, 635 nm fluorescence; higher = more signal.
Assay [6] is described as follows: optical density change of DRC41 E. coli – strain DRC41, OD650, 24 h, E. coli filamentation project, primary screen (AID 1093).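 Further: MC1000 strain lacking acrAB efflux and sulA so SOS filamentation is blocked; test concentration not given here.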 The conditions noted are these: E. coli DRC41 growth, higher = more signal, called active from +8 up or from −8 down.
Assay [7] is described as follows: probe aLefty2 binding to arrayed compounds – biochemical, biotinylated probe, 635/667 nm fluorescence, primary screen (AID 1094).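 Further: score merges spot fluorescence near 667 nm with spot signal-to-noise ratio.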 The conditions noted are these: small-molecule microarray, higher = more signal.
The test system of assay [8] is Noggin (protein binding on small-molecule microarray). In words: small molecules binding Noggin protein – biochemical, 635/667 nm fluorescence, primary screen (AID 1095).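 Further: score merges 667 nm feature fluorescence with signal to noise over triplicate slides.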 The conditions noted are these: 635 nm fluorescence, higher = more signal.
Assay [9] concerns the target Neurogenic locus notch homolog protein 3 (Homo sapiens) (UniProt Q9UM47). In words: small molecules binding NOTCH3 protein – biochemical, 635/667 nm fluorescence, primary screen (AID 1096). Conditions: small-molecule microarray, 635 nm fluorescence, higher = more signal.
Assay [10] is described as follows: probe aEGFR binding to arrayed compounds – biochemical, biotinylated probe, 635/667 nm fluorescence, primary screen (AID 1097).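 Further: probe is a biotinylated anti-EGFR antibody binding compounds printed on slides; score combines fluorescence near 667 nm and signal to noise of each spot.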 Conditions: small-molecule microarray, higher = more signal.

Active and inactive are the calls of the source.

Neurogenic locus notch homolog protein 3 (Homo sapiens), sequence (Q9UM47 whole entry, looked up): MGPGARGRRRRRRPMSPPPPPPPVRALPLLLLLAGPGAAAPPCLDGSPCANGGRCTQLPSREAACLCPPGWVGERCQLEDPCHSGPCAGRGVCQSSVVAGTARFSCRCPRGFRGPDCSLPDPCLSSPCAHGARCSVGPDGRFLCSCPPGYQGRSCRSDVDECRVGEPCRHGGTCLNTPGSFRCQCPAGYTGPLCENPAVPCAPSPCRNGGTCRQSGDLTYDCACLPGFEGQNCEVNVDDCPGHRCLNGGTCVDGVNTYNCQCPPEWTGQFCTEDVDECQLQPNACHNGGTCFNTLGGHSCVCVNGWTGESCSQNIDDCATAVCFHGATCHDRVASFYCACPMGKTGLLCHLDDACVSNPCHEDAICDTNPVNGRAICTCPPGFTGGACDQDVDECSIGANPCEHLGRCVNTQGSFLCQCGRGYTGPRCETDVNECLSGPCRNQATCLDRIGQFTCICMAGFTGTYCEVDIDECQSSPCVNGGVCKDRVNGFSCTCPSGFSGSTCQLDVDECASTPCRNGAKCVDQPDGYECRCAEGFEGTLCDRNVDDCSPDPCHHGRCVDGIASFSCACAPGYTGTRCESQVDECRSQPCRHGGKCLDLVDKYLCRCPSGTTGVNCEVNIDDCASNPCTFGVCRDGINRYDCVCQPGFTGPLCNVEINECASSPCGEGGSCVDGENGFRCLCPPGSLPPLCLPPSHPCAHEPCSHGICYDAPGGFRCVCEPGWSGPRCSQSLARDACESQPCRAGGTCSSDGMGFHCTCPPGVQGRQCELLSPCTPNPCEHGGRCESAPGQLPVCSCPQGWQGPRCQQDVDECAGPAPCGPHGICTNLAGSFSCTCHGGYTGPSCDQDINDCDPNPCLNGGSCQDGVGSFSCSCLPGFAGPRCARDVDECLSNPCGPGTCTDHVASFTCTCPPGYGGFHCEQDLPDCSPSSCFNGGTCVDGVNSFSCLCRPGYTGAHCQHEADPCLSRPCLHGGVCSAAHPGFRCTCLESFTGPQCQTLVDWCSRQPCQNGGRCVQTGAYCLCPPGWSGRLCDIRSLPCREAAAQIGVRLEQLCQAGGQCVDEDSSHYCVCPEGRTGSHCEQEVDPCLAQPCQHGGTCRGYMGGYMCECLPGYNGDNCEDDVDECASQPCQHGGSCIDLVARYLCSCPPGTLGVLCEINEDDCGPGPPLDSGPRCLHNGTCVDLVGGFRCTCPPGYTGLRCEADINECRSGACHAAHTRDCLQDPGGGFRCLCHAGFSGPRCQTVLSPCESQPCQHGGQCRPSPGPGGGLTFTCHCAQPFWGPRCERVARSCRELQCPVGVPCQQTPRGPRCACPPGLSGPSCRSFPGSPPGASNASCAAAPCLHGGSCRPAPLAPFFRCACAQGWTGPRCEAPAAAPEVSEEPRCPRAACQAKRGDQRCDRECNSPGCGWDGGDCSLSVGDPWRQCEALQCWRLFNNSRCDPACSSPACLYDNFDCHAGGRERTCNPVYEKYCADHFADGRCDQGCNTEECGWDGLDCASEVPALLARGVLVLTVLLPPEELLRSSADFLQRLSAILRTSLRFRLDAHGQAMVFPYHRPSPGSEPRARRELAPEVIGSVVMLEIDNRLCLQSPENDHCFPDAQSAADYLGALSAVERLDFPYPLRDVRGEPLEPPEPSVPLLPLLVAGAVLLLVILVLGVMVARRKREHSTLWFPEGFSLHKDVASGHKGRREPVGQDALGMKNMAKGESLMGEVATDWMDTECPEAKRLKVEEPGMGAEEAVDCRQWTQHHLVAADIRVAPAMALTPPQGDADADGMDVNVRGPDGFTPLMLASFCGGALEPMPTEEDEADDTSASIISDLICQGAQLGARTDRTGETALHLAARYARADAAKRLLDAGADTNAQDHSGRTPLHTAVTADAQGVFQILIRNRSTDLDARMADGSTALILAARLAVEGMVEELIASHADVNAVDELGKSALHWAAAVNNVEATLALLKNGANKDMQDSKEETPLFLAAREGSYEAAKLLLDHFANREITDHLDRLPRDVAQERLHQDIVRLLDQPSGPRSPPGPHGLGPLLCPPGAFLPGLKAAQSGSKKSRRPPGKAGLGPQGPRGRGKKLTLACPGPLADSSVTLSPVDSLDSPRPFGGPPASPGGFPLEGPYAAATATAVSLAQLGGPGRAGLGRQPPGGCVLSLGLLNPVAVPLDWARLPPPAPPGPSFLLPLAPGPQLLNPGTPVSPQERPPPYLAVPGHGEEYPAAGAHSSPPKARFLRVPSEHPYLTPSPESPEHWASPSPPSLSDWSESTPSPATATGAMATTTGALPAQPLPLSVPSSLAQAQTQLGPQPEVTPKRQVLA
Torsin-1A-interacting protein 2 (Homo sapiens), sequence (Q8NFQ8 whole entry, looked up): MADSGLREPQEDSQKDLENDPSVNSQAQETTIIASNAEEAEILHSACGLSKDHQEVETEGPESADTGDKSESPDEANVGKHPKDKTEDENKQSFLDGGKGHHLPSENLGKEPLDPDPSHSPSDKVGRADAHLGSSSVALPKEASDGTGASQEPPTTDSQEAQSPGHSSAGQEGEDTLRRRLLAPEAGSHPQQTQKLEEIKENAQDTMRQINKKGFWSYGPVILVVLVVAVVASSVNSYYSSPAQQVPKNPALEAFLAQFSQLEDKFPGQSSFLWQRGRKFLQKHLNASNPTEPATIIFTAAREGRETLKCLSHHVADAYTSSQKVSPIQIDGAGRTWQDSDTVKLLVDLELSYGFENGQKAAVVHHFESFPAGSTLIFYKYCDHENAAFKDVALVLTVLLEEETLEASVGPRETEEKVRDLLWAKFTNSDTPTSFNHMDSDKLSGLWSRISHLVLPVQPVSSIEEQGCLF

`CC[C@@H](c1ccccc1)n1c(=O)n2n(c1=O)[C@H]1[C@H](O)[C@@H]3O[C@@H]3C(=NOCC(C)C)[C@H]1CC2`: the composite z-score in assay [1] is -0.179; in assay [5], 0.543; in [7], -0.213; in assay [8] it was 0.288; in assay [9], 0.586; in assay [10], -0.0967. Also, the z-score is 1.3 (inactive) in assay [2], -0.0534 (inactive) in assay [3], 1.37 (inactive) in assay [4] and 0.409 (inactive) in [6].
In the case of `CC(=O)O[C@H]1C2=C(C(=O)[C@@H]3O[C@@H]31)[C@H]1C(C)O[C@@H]2[C@@]23C(=O)[C@@H]4O[C@@H]4[C@@H](O)C2=CO[C@H](C)[C@@H]13` (stereo not given in full), the composite z-score in assay [1] was 0.417; in [5], -0.0273; in assay [7] it was -0.265; in assay [8], -0.0408; in [9], 0.0275; in assay [10] it was -0.0671. The z-score in assay [2] is 0.014 (inactive); in [3] it was -0.361 (inactive); in [4], 0.465 (inactive); in assay [6] it was 0.16 (inactive).
On to `COCCOC(=O)N1C(=O)[C@@]2(c3cc(C#CCNC(N)=O)ccc31)[C@H](c1ccccc1OCCO)N1[C@H](c3ccccc3)[C@H](c3ccccc3)OC(=O)[C@H]1[C@@H]2C(=O)N1CCN(c2ncccn2)CC1`, for which the composite z-score in [1] is 1.44; in assay [5], 2.22; in [7] it was 0.065; in [8] it was 0.43; in assay [9], 0.572; in assay [10] it was -0.0271. Besides, the z-score in assay [2] was -0.0197 (inactive); in assay [3], 2.11 (inactive); in assay [4] it was 3.85 (inactive); in assay [6], 0.961 (inactive).
With `CC(CCN1CCc2nc(-c3ccccc3)c(-c3ccccc3)cc2C1)=NOC[C@@H](C)[C@H](OCc1ccccc1)C(C)C`, the composite z-score was -0.299 in assay [1]; 0.628 in [5]; -0.195 in assay [7]; -0.179 in [8]; -2.07 in assay [9]; -0.25 in assay [10]. In addition, the z-score was -0.511 (inactive) in assay [2], -1.17 (inactive) in assay [3], -3.43 (inactive) in assay [4] and -0.518 (inactive) in assay [6].
`CO[C@H]1O[C@H](CO)[C@@H](OC(=O)Nc2ccc(C#N)cc2)[C@H](OC(=O)c2cc3ccccc3[nH]2)[C@H]1OC(=O)c1cc2ccccc2[nH]1`: the composite z-score was 1.3 in [1]; 1.77 in assay [5]; 0.0261 in assay [7]; 1.02 in assay [8]; 0.695 in [9]; -0.0238 in assay [10]. Besides, the z-score in [2] was -2.49 (inactive); in [3] it was -1.17 (inactive); in [4] it was 0.507 (inactive); in assay [6], 3.01 (inactive).
Turning to `CCc1cc2c(nc1CC)CCN(CCC(C)=NOC[C@@H](O)[C@H]1O[C@@H]3OC(C)(C)O[C@@H]3[C@H]1O)C2`, the composite z-score in assay [1] was 0.85; in assay [5] it was 0.767; in [7] it was -0.175; in [8], 0.276; in assay [9], 0.0003; in [10], -0.0343. Moreover, the z-score was -1.63 (inactive) in [2], 0.24 (inactive) in [3], -0.282 (inactive) in assay [4] and 0.71 (inactive) in [6].
Turning to `CC(C)C[C@@H]1NC(=O)[C@H]2C[C@@H](C(=O)O)[C@@H](c3ccc(O)cc3)N2C1=O`, the composite z-score was determined as 0.879 in assay [1]; 1.15 in assay [5]; 0.449 in assay [7]; 0.4 in assay [8]; 0.436 in assay [9]; 0.0577 in [10]. In addition, the z-score in assay [2] is 0.634 (inactive); in assay [3], -0.213 (inactive); in assay [4] it was 1.83 (inactive); in assay [6], 0.831 (inactive).
Regarding `C=C(CCCC)C(=O)CC[C@@H](OC(C)=O)c1cccc(OCCO)c1`, the composite z-score in [1] was 0.468; in [5], 0.0116; in assay [7], -0.193; in assay [8] it was 1.54; in [9], 0.165; in assay [10] it was -0.192. The z-score in assay [2] is -24.3 (active); in assay [3] it was -20.6 (active); in assay [4], -3.92 (inactive); in [6], -0.139 (inactive).
`CC(=O)OC[C@H]1O[C@H](CC=NOC[C@@H](C)[C@H](OCc2ccccc2)C(C)C)C=C[C@@H]1OC(C)=O`: the composite z-score is 0.7 in [1]; -0.299 in assay [5]; -0.0345 in assay [7]; 0.259 in [8]; -0.14 in assay [9]; -0.0873 in [10]. The z-score in [2] was -0.523 (inactive); in assay [3], -0.0269 (inactive); in assay [4], -1 (inactive); in assay [6], -0.186 (inactive).
In the case of `COC(=O)[C@@H]1N=C(c2ccc(OCCCO)cc2)O[C@@H]1c1ccccc1N=[N+]=[N-]`, the composite z-score is 1.5 in assay [1]; 3.01 in assay [5]; 0.19 in assay [7]; -0.179 in assay [8]; 0.487 in [9]; -0.027 in [10]. Besides, the z-score in [2] is -2.6 (inactive); in assay [3], -7.5 (inactive); in assay [4], -1.15 (inactive); in assay [6] it was 1.2 (inactive).
Turning to `CC(CCN1CCCCc2nc(C)c(C)cc21)=NOC(C)CN1CCCCc2nc(C)c(C)cc21` (stereo not given), the composite z-score in assay [1] was 1.52; in assay [5], 2.37; in assay [7], -0.0101; in [8], 1.04; in [9], 1.07; in [10] it was 0.272. For the same compound, the z-score in assay [2] was -1.32 (inactive); in assay [3], -1.49 (inactive); in assay [4], 0.187 (inactive); in [6] it was -0.0919 (inactive).
